Results published in PubChem BioAssay AID602292 (National Center for Advancing Translational Sciences (NCATS), 2012).
The campaign covered roughly 1,300 compounds. About 380 (29%) were called active. About 37% were inconclusive and are not listed. Some of the results follow. Values without a mark were called inactive. Calls come from the whole dose curve; as a rule, active = well fitted inhibition curve with a large enough effect; inconclusive = small, poorly fitted or top-dose-only effect; inactive = flat fitted curve, though single readings scatter.

target: Thyrotropin receptor (Homo sapiens) (UniProt P16473); assay: qHTS for antagonists of the Thyroid Stimulation Hormone Receptor: Hit Validation in Primary Screen; conditions: TSHR-expressing cells, cAMP antagonist mode; series mostly up to 58 µM; activity change, negative = inhibition: at the top concentration; note: nearly all actives have a fitted effect of over 80% in size;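 for activity change, negative = inhibition: cells stimulated with TSH at EC80 of 4 nM during compound exposure; cAMP by competitive HTRF where cellular cAMP lowers the 665 nm FRET signal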
Sequence (P16473 whole entry, looked up): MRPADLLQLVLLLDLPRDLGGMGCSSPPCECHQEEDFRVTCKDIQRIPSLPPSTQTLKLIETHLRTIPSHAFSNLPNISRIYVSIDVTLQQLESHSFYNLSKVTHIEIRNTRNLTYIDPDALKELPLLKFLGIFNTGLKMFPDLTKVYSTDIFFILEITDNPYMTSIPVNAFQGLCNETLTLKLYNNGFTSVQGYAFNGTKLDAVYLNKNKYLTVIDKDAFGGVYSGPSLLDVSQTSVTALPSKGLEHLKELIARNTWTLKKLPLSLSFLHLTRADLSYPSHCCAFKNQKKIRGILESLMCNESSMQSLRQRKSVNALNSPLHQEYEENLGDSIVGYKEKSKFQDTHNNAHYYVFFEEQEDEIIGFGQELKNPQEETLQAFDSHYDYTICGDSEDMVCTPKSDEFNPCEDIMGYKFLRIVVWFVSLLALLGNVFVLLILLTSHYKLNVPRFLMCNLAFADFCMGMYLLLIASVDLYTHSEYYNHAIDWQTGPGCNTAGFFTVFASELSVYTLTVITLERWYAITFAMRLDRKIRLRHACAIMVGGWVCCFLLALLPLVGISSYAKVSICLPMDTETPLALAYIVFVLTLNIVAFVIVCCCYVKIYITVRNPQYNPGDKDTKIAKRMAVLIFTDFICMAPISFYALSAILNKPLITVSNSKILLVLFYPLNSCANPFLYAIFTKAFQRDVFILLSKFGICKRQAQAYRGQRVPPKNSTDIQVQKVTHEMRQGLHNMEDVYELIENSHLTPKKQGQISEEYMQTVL
In short: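 Competitive HTRF detected cAMP in lysates of TSHR cells, read 30 minutes after antibody and d2 addition at room temperature. Before lysis, cells had 2 hours at 37 deg C with compound plus EC80 TSH, 4nM final.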
% is set by controls: 0 for no effect and ±100 for the full control effect; potency is the fitted concentration of half-maximal effect.

SMILES | activity change, negative = inhibition | Potency
Cc1ccc(S(=O)(=O)N2CCN(C(=O)CCn3cncn3)CC2)cc1 | -0.576% | –
Cc1ccc(S(=O)(=O)/N=C2\C=C(Nc3cccc(C(=O)O)c3)C(=O)c3ccccc32)c(C)c1 | – | 30.1 µM (active)
CCOc1ccnc2c1c(=O)n(Cc1cc(OC)cc(OC)c1)c(=O)n2C | -3.23% | –
CC(C)N(C(=O)Cn1c(-c2cccnc2)ccc(C#N)c1=O)C(C)C | -6.8% | –
O=C(Nc1ccccc1C(=O)N1CCN(c2cccc(Cl)c2)CC1)C1=CSCCO1 | -14.7% | –
COc1cc2ccccc2cc1C(=O)N1CCCC1 | -4.72% | –
Cc1cccc(OCCCCc2c(C)n[nH]c2C)c1C | – | 30.1 µM (active)
Cc1ccc(NC(=O)Nc2ccc3c(c2)N(C)C(=O)CS3)cc1C | – | 30.1 µM (active)
COc1ccc(CCNc2ncnc3sc(C)cc23)cc1OC | – | 19 µM (active)
COc1ccc(NC2CCCN(C(=O)CCc3cccc(F)c3)C2)cc1 (centres undefined) | -4.72% | –
CCn1nnc2cc(C(=O)NCC(c3ccccc3OC)N(C)C)ccc21 (centres undefined) | -6.48% | –
O=C(Nc1ccc(Cl)c(Cl)c1)Nc1ccccc1O | – | 21.3 µM (active)
Cc1ccnc(OC(C(=O)O)C(OCCc2ccccc2)(c2ccccc2)c2ccccc2)n1 (centres undefined) | -6.8% | –
CCOc1cc(N2CCOCC2)c(OCC)cc1NC(=O)c1cccc(S(=O)(=O)N2CCOCC2)c1 | – | 9.53 µM (active)
N#Cc1ccc(Nc2nc(-c3ccc(O)cc3O)cs2)cc1C(F)(F)F | – | 23.9 µM (active)
C=CCN1C(=O)/C(=C/c2ccc(OC(C)=O)c(OCC)c2[N+](=O)[O-])SC1=S | – | 7.57 µM (active)
CC1=CC(=O)C(C(C)C)=C/C1=N/OS(=O)(=O)c1ccccc1 | – | 8.49 µM (active)
Cc1ccc(SCC(=O)NCc2ccccc2C)cc1 | -8.01% | –
COC(=O)CN1C(=O)COc2ccc(S(=O)(=O)N3CCCC3)cc21 | -2.77% | –
C=CCOc1c(Cl)cc(CNc2ccc(N(C)C)cc2)cc1OC | -6.8% | –
COc1cccc(COc2cc3ccccc3nc2C)c1 | – | 23.9 µM (active)
O=C1C=C(c2ccc3[nH]ccc3c2)C[C@@H](c2ccc(Cl)cc2)C1 | -9.05% | –
O=C1C=CC(=O)N1CCCCCCN1C(=O)C=CC1=O | – | 37.9 µM (active)
CC1(C)CC(O)CC(C)(C)N1CC(O)COCc1ccccc1 (centres undefined) | -8.04% | –
O=C1/C(=C\c2cc([N+](=O)[O-])ccc2O)SC(=S)N1Cc1ccc(Cl)cc1 | – | 2.69 µM (active)

SMILES | activity change, negative = inhibition | Potency
CC1=CCC2C(=O)N(c3ccc(C(=O)Nc4ccccc4Cl)cc3)C(=O)C2C1 (centres undefined) | -3.11% | –
CCc1nnc(NC(=O)c2ccc(Cl)c(S(=O)(=O)N3CCc4ccccc43)c2)s1 | – | 7.57 µM (active)
Cc1ccc(CCC(=O)NCc2ccccc2)o1 | -3.92% | –
COc1ccc(-c2cn(CCCOCc3ccccc3)nn2)cc1 | -4.03% | –
COc1ccc(-c2sc3ccc(N4CCOCC4)cc3c2C#CCO)cc1 | – | 19 µM (active)
Cn1c(N=Nc2ccc(N3CCOCC3)cc2)[n+](C)c2ccccc21 | – | 12 µM (active)
CN(c1ccccc1)S(=O)(=O)c1ccc(NC(=O)c2nc(S(C)(=O)=O)ncc2Cl)cc1 | – | 21.3 µM (active)
CCc1nn(CC(=O)N2CCCCCC2)c(=O)c2cc3ccccc3n12 | -6.57% | –
CC1CCCC(N2CCN(S(=O)(=O)c3ccccc3)CC2)C1 (centres undefined) | -2.71% | –
COc1ccc(CNCc2cc(C)c(OC)cc2C)c(OC)c1 | -2.56% | –
Cc1cc(OCc2cc(C(=O)NCc3csc(C(C)C)n3)no2)cc(C)c1Cl | -20.8% | –
Cc1ccc(OCc2nnc(NC(=O)c3cccnc3)s2)cc1 | -0.605% | –
CCOc1ccc(C2NC(=O)c3ccccc3O2)cc1OC (centres undefined) | -2.79% | –
CN1C(=O)/C(=C/c2ccc(OCc3ccccc3F)cc2)NC1=S | -0.922% | –
O=S(=O)(Nc1cc(Cl)ccc1-n1cncn1)c1cc(Br)ccc1Br | – | 15.1 µM (active)
CCN(CC)S(=O)(=O)c1cccc(C(=O)Nc2nc3cc4c(cc3s2)OCCO4)c1 | – | 21.3 µM (active)
CCN(CC)c1ccc(C(=O)OCC(=O)N2CCCC2)cc1 | -7.98% | –
CC(C)Oc1ccc(C(=O)NCCNC(=O)c2ccco2)cc1 | -4.87% | –
Clc1ccccc1CN(Cc1ccccc1)c1ncnc2nc[nH]c12 | – | 26.9 µM (active)
Cc1ccc2c(c1)[nH]c1c(N3CCN(Cc4ccccc4)CC3)ncnc12 | – | 30.1 µM (active)
O=C(/C=C/c1ccc(Cl)cc1Cl)NCCSCc1ccccc1 | – | 21.3 µM (active)
C=CCNC(=O)c1ccc(NC(=O)C2=CSCCO2)cc1 | -9.28% | –
O=C(N[C@H]1C/C=C\C(c2ccc(F)cc2)N(Cc2ccccc2)C(=O)C1)OCC1c2ccccc2-c2ccccc21 (some centres undefined) | -7.35% | –
CCn1c(Cl)c(C=O)s/c1=N\S(=O)(=O)c1ccccc1 | – | 21.3 µM (active)
CCOC(=O)N1CCN(C(=O)CCc2ccccc2)CC1 | -3% | –

SMILES | activity change, negative = inhibition | Potency
O=c1[nH]c(=O)c2nnc(N/N=C/c3ccccc3F)nc2[nH]1 | -4.72% | –
COc1cccc(/C=N/NC(=O)C(=O)N2CCCC2)c1O | -6.14% | –
Cn1c(CNC(=O)c2ccc(Cl)cc2)nnc1SCC(=O)NC1CCCC1 | -4.87% | –
Cc1c(C(=O)OC/C(O)=C(\C#N)c2nc3ccccc3[nH]2)oc2ccc(Br)cc12 | -3.86% | –
CC1CCc2c(sc(NC(=O)c3ccco3)c2C(=O)O)C1 (centres undefined) | -15.3% | –
O=C(Oc1c(Br)cc([N+](=O)[O-])cc1Br)c1cccnc1 | – | 4.26 µM (active)
CN(C)S(=O)(=O)N1CCN(c2ccnc3cc(Cl)ccc23)CC1 | -7.84% | –
N#C/C(=N\Nc1cccc([N+](=O)[O-])c1)C(=O)c1ccc(Br)cc1 | – | 15.1 µM (active)
CCCCCCSc1ccc(-c2nc3ccc(Cl)cn3c2NCCCC)cc1OC | -8.61% | –
Cc1nnc(SCC(=O)Nc2nonc2C)s1 | -3.05% | –
COc1cc(C(C(=O)NCc2ccccc2)N(C(=O)c2snc(C(N)=O)c2N)C2CCCC2)cc(OC)c1OC (centres undefined) | -6.63% | –
Cc1cccc2c1-c1sc(C(=O)NCCCN3CCCC(C)C3)cc1CO2 (centres undefined) | -9.68% | –
Cc1ccc(OCc2cc(C(=O)NCC3COCCO3)no2)cc1C (centres undefined) | -1.01% | –
O=c1cc(C(F)(F)F)[nH]c2ccc(OC(F)(F)F)cc12 | – | 9.53 µM (active)
O=S(=O)(Nc1cccc(-n2cnnn2)c1)c1ccccc1C(F)(F)F | -5.7% | –
O=C(NCCc1ccccc1)c1cccnc1N1CCCCCC1 | -6.11% | –
S=C(Nc1ccc(Oc2ccccc2)cc1)NC1CCCCCC1 | – | 12 µM (active)
COc1ccc(CCNC2=C(Cl)C(=O)N(CCc3ccccc3)C2=O)cc1OC | – | 26.9 µM (active)
Clc1ccc(C2Nc3cccc4cccc(c34)N2)cc1 | -8.7% | –
Oc1c(Cl)cc(Cl)c(Cl)c1Cc1c(O)c(Cl)cc(Cl)c1Cl | – | 2.13 µM (active)
COc1cccc(CN(C)C(=O)CNC(=O)c2ccc(-c3ccccc3)cc2)c1OC | – | 26.9 µM (active)
CC(C)Cc1nc2oc3c(Cl)ncnc3c2c2c1CCC2 | – | 23.9 µM (active)
O=C1NC(=S)S/C1=C\c1cc2ccccc2nc1N1CCCCC1 | – | 13.5 µM (active)
CCOc1ccccc1/C=C/c1onc(C)c1S(=O)(=O)N1CCC(C(=O)N2CCCCCC2)CC1 | -7.46% | –
CC(C)N(Cc1ccccc1)C(=O)COC(=O)c1cnc(Cl)c(Cl)c1 | – | 23.9 µM (active)

SMILES | activity change, negative = inhibition | Potency
CC1CCCCN1C(=O)CSCC(=O)Nc1nc(-c2cccs2)cs1 (centres undefined) | – | 30.1 µM (active)
O=c1[nH]c(C2CCN(S(=O)(=O)c3cccc(Cl)c3)CC2)nc2c1nnn2Cc1ccccc1 | -3.4% | –
CCc1ccc(-c2cc(C)no2)cc1S(=O)(=O)N1CCN(c2ccccn2)CC1 | – | 30.1 µM (active)
Cc1ccc(NC(=O)c2ccccc2NS(=O)(=O)c2ccc(F)cc2)cc1S(=O)(=O)N1CCCCC1 | – | 3.79 µM (active)
CCCCn1c(-c2csc3c2CCCC3)n[nH]c1=S | – | 30.1 µM (active)
COc1ccc(NS(=O)(=O)c2cn(C)cn2)cc1Cl | -6.08% | –
C1=C(CCNc2ncnc3c2[nH]c2ccccc23)CCCC1 | – | 23.9 µM (active)
O=C1c2cccnc2C(=O)N1Cc1ccc(S(=O)(=O)N2CCN(c3ccc(Cl)cc3)CC2)cc1 | -7.87% | –
O=C(NC(=S)Nc1ccc(C(=O)N2CCOCC2)cc1)c1ccc([N+](=O)[O-])cc1 | -4.55% | –
CCCN1CCN(CCCNC(=O)Cn2nc(C)n3c(cc4cc(OC)ccc43)c2=O)CC1 | -1.9% | –
COc1ccc(-c2nnc(NC(=O)c3ccc4c(c3)OCCO4)o2)cc1 | -4.12% | –
Cc1ccccc1NC(=O)Cc1nc(COC(=O)c2cccc([N+](=O)[O-])c2)cs1 | -2.22% | –
COc1ccc(C(NC(=O)c2c(F)c(F)c(F)c(F)c2F)c2ccccc2)cc1 (centres undefined) | – | 26.9 µM (active)
CC(=O)c1ccc(NC(=O)C(C)N(C)CC(=O)Nc2ccc(N3CCOCC3)cc2)cc1 (centres undefined) | -4.26% | –
NC(=O)c1ccc(CN2CCc3ccccc3C2)cc1 | 0.0288% | –
N#Cc1nc(Cc2cccc3ccccc23)oc1NCc1ccc2c(c1)OCO2 | -8.9% | –
O=C(Nc1ccc(Cl)c(S(=O)(=O)N2CCOCC2)c1)c1ccc(OCC2CCCO2)cc1 (centres undefined) | – | 15.1 µM (active)
O=C(CN1C(=O)NC2(CCCCCC2)C1=O)N1CCC(Cc2ccccc2)CC1 | – | 21.3 µM (active)
O=C(Nc1ccc(Br)cc1)c1cccc(S(=O)(=O)Nc2cnc3ccccc3c2)c1 | – | 21.3 µM (active)
COc1ccc(N2CCN(C(=O)[C@H](C)NC(=O)c3ccccc3Cl)CC2)cc1 | -4.81% | –
CC(=O)c1cccc(NC(=O)CCCSc2ccccc2)c1 | -8.01% | –
CCOC(=O)c1[nH]c2cc(OC)c(OC)cc2c1NC(=O)c1ccc2c(c1)OCO2 | -2.79% | –
Clc1ccc(CSc2nnc(CNc3cccc(Cl)c3)o2)cc1 | – | 23.9 µM (active)
Cc1cc(C)n(C(=O)/C(C#N)=N/Nc2cc(Cl)cc(Cl)c2)n1 | – | 4.78 µM (active)
